In PubChem BioAssay one finds inhibition data, which are given here for 14 compounds.

A number with no mark means an inactive call. Calls of active or inactive are those of the source. Rule as the data show it, unless noted: active = inhibition above about 44%; inactive = the rest.

A short description of assay [1]: StAR promoter reporter inhibitors, counter-screen for LRH-1 inverse agonist project, cell-based, luminescence, high throughput (AID 651611; in the data active = inhibition above about 28%). To be noted: StAR promoter luciferase reporter counterscreen, at 3.6 µM, active compounds read high.
Assay [2] has as its target Nuclear receptor subfamily 5 group A member 2 (Homo sapiens) (UniProt O00482). The assay can be described thus: NR5A2 activity suppression in reporter cells – cell-based, luminescence, confirmation (AID 651613; in the data active = inhibition above about 42%;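 also: HEK293T cells co-transfected with LRH-1 and StAR promoter luciferase reporter; 0% = vehicle wells and 100% = parental cells lacking receptor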). The following applies: cell-based LRH-1 luciferase reporter, inverse agonism; at 3.6 µM; active compounds read high. In general terms: A reporter such as luciferase makes a cellular process visible.

Assay [3] has as its target Steroidogenic factor 1 (Homo sapiens) (UniProt Q13285). The assay can be described thus: inverse agonism at SF1 nuclear receptor – cell-based, luminescence, high throughput, counter-screen for LRH-1 inverse agonist project (AID 651614).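 Also: cells cotransfected with StAR promoter reporter and SF1 expression vector; 0% = vehicle on cells with receptor and 100% = vehicle on cells lacking receptor.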 To be noted: cell-based SF1 luciferase reporter, at 3.6 µM, active compounds read high.
Assay [4] is described as follows: compounds suppressing VP16-driven luciferase signal – cell-based, luminescence, high throughput, counter-screen for LRH-1 inverse agonist project (AID 651615; in the data active = inhibition above about 33%). The following applies: Gal4-VP16 luciferase reporter cells, at 3.6 µM, active compounds read high. For orientation: The purpose of a counterscreen is to sort out artefacts and off-target activity.

Nuclear receptor subfamily 5 group A member 2 (Homo sapiens), sequence (O00482 whole entry, looked up): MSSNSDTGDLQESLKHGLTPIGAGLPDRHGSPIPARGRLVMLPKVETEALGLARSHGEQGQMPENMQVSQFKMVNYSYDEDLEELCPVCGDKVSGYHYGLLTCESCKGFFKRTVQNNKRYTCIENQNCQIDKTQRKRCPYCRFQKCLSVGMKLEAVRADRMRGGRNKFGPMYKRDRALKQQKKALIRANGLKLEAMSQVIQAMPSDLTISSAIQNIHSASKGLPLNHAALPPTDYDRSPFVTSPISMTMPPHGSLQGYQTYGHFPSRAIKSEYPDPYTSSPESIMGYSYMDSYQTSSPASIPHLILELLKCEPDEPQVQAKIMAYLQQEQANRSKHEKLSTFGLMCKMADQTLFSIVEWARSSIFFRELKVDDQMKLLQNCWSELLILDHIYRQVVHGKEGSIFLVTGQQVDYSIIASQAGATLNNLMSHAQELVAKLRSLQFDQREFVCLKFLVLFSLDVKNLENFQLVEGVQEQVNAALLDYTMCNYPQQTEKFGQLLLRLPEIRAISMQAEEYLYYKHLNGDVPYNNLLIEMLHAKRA
Steroidogenic factor 1 (Homo sapiens), sequence (Q13285 whole entry, looked up, the tested form may be a part): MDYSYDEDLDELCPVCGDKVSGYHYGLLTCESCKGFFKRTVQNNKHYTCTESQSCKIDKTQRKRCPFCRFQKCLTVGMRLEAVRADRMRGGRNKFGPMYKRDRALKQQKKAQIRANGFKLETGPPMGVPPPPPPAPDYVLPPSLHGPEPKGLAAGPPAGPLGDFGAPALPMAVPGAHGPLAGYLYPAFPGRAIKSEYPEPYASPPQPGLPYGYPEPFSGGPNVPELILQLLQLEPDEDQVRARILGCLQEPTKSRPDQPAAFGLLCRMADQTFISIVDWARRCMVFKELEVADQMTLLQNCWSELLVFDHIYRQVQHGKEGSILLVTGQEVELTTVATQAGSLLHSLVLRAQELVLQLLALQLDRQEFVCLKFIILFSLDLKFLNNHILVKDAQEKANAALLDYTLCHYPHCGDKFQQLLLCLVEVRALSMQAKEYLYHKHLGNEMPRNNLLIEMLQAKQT

As for `N#CC1=C(N2CCOCC2)/C(=C\c2ccccc2)CC1`, the inhibition – broadly, the change of the read-out against control, counted positive when it falls – was 14.8% in assay [1], 51.9% (active) in assay [2], 46.6% (active) in assay [3] and 8.41% in assay [4].

As for `COc1ccccc1-c1cc(NC=O)c2ncc(-c3ccc(S(C)(=O)=O)cc3)n2c1`, the inhibition in assay [1] was 31.8% (active); in assay [2], 42.8% (active); in assay [3] it was 46.9% (active); in assay [4] it was -33.2%.

Regarding `CCOc1ccc(CCNC(=O)COC(=O)c2cc([N+](=O)[O-])ccc2N2CCOCC2)cc1OCC`, the inhibition in assay [1] is 9.91%; in assay [2], 58.4% (active); in assay [3], 56.6% (active); in assay [4], -11.1%.

As for `COc1ccc2c(c1)/C(=C/c1cc(OC)c(OC)c(OC)c1)C(=O)N2`, the inhibition in assay [1] was 52% (active); in assay [2] it was 51% (active); in assay [3] it was 48.2% (active); in assay [4], 41.6% (active).

As for `O=C(Nc1cc(-c2nc3ncccc3o2)ccc1Cl)c1ccc([N+](=O)[O-])o1`, the inhibition in assay [1] was 15.3%; in assay [2], 52.2% (active); in assay [3] it was 53.2% (active); in assay [4], -25.6%.

In the case of `COC(=O)c1ccc(NC(=O)CSc2ccc(-c3ccccn3)nn2)cc1`, the inhibition in assay [1] is -13.3%; in assay [2], 52.9% (active); in assay [3], 41.7%; in assay [4] it was -18%.

For the compound `O=C(COc1cc2oc(=O)cc(-c3ccccc3)c2cc1Cl)NCCN1CCOCC1`, the inhibition in assay [1] was 10.4%; in assay [2], 40.5%; in assay [3], 35.4%; in assay [4], -2.31%.

As to `O=C(c1ccccc1)N1CCN(c2ccc([N+](=O)[O-])c(N3CCOCC3)c2)CC1`, the inhibition is 9.16% in assay [1], 39.5% in assay [2], 34.7% in assay [3] and 3.81% in assay [4].

Turning to `CCOc1ccc(NC(=O)COC(=O)C2COc3ccccc3O2)cc1` (stereo unspecified), the inhibition is -6.6% in assay [1], 35.4% in assay [2], 28.8% in assay [3] and 3.94% in assay [4].

Regarding `CNC(=O)c1nc(C)c(C2(C)CC(c3cccc([N+](=O)[O-])c3)=NO2)s1` (stereo unspecified), the inhibition in assay [1] was 8.75%; in assay [2] it was 27%; in assay [3] it was 35.6%; in assay [4] it was -1.29%.

Regarding `CC(=O)N1CCc2c(sc(NC(=O)c3ccc([N+](=O)[O-])o3)c2C(N)=O)C1`, the inhibition in assay [1] was 19.9%; in assay [2], 65.2% (active); in assay [3], 65.3% (active); in assay [4], -14.1%.

Consider `Cc1nnsc1S(=O)c1ccc(Br)cc1` (stereo unspecified), for which the inhibition in assay [1] is 4.11%; in assay [2] it was 45.4% (active); in assay [3] it was 44.9% (active); in assay [4] it was 3.37%.

Regarding `CCCc1cc(=O)oc2cc(OCC(=O)NCc3ccccn3)ccc12`, the inhibition in assay [1] was 10.6%; in assay [2], 55.5% (active); in assay [3], 59.1% (active); in assay [4], -9.39%.

As to `CCCc1nnc(SCC(=O)Nc2ccc(OC)cc2)o1`, the inhibition in assay [1] is 5.23%; in assay [2], 42.6% (active); in assay [3], 45% (active); in assay [4], -8.5%.
